Laboratory results taken from the supplement of paper PMC10849652.
Of roughly 7,900 targets only a part is listed; those with a hit were picked by preference. About 0.6% of all pairs of compound and target were hits.

Key:
Test in all cases: log2 fold change, soluble protein after heating vs DMSO (PISA); higher = thermal stabilisation; K562 cells, 10 uM, 30 min; active = over 0.2 and 3.5 SD of the protein, either way, in both replicates (recomputed)
bafetinib = compound: Cc1ccc(NC(=O)c2ccc(CN3CC[C@H](N(C)C)C3)c(C(F)(F)F)c2)cc1Nc1nccc(-c2cncnc2)n1 [bafetinib]
How it was run: (§1)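 K562 cells at 2×10^6 cells/mL were given 10 μM compound for 30 min. Aliquots then went through 3 min of heating across 48°C-58°C, were pooled, and were extracted in PBS with 0.5% NP-40 at 4°C, and the supernatant after 21,000xg for 90 min was quantified by TMTpro 16plex LC-MS/MS with channel sums equalised. Thermal stability relative to control samples, from duplicates, is given as log2 fold change.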

[1] = compound: Cc1cccc(CC(=O)N2CCc3c2ccc(-c2cn(C)c4ncnc(N)c24)c3F)n1
How it was run: as §1

nilotinib = compound: Cc1cn(-c2cc(NC(=O)c3ccc(C)c(Nc4nccc(-c5cccnc5)n4)c3)cc(C(F)(F)F)c2)cn1 [nilotinib]
How it was run: as §1

[2] = compound: Cc1nc(Nc2n[nH]c3c2CN(C(=O)N[C@H](CN(C)C)c2ccccc2)C3(C)C)c2sccc2n1
How it was run: as §1

dasatinib = compound: Cc1nc(Nc2ncc(C(=O)Nc3c(C)cccc3Cl)s2)cc(N2CCN(CCO)CC2)n1 [dasatinib]
How it was run: as §1

[3] = compound: Cc1ncc(-c2ccnc(Nc3ccc(S(C)(=O)=O)cc3)n2)n1C(C)C
How it was run: as §1

[4] = compound: Cn1cc(-c2ccc3c(c2)CCN3C(=O)Cc2cccc(C(F)(F)F)c2)c2c(N)ncnc21
How it was run: as §1

[5] = compound: Cn1cc(-c2ccc3nnc(C(F)(F)c4ccc5ncccc5c4)n3n2)cn1
How it was run: as §1

tipifarnib = compound: Cn1cncc1[C@@](N)(c1ccc(Cl)cc1)c1ccc2c(c1)c(-c1cccc(Cl)c1)cc(=O)n2C [tipifarnib]
How it was run: as §1

mubritinib = compound: FC(F)(F)c1ccc(/C=C/c2nc(COc3ccc(CCCCn4ccnn4)cc3)co2)cc1 [mubritinib]
How it was run: as §1

[6] = compound: NC(=O)Nc1cc(-c2cccc(F)c2)sc1C(=O)N[C@H]1CCCNC1
How it was run: as §1

[7] = compound: NC(=O)c1cnc(N[C@@H]2CCCC[C@@H]2N)nc1Nc1cccc(-n2nccn2)c1
How it was run: as §1

[8] = compound: NC1(c2ccc(-c3nc4ccn5c(=O)[nH]nc5c4cc3-c3ccccc3)cc2)CCC1
How it was run: as §1

[9] = compound: NCC(=O)Nc1ccc(-n2nc(C(F)(F)F)cc2-c2ccc3c(ccc4ccccc43)c2)cc1
How it was run: as §1

entinostat = compound: Nc1ccccc1NC(=O)c1ccc(CNC(=O)OCc2cccnc2)cc1 [entinostat]
How it was run: as §1

vorinostat = compound: O=C(CCCCCCC(=O)Nc1ccccc1)NO [vorinostat]
How it was run: as §1

citarinostat = compound: O=C(CCCCCCNC(=O)c1cnc(N(c2ccccc2)c2ccccc2Cl)nc1)NO [citarinostat]
How it was run: as §1

silmitasertib = compound: O=C(O)c1ccc2c(c1)nc(Nc1cccc(Cl)c1)c1ccncc12 [silmitasertib]
How it was run: as §1

[10] = compound: O=C1NC(=O)C(c2cnc3ccccn23)=C1c1cn2c3c(cc(F)cc13)CN(C(=O)N1CCCCC1)CC2
How it was run: as §1

[11] = compound: c1cc(OCCN2CCCCC2)cc(-c2n[nH]c3ccc(-c4nnc[nH]4)cc23)c1
How it was run: as §1

Measured: log2 fold change

MCUR1 (UniProt Q96AQ8)
inactive: bafetinib 0 | [1] 0 | nilotinib 0.015 | [2] 0.015 | dasatinib -0.037 | [3] -0.004 | [4] 0.031 | [5] -0.091 | tipifarnib -0.028 | mubritinib 0.044 | [6] -0.043 | [7] -0.048 | [8] 0.011 | [9] 0.01 | entinostat -0.028 | vorinostat -0.026 | citarinostat -0.001 | silmitasertib -0.023 | [10] -0.036 | [11] -0.018

KDM3B (UniProt Q7LBC6)
inactive: bafetinib -0.005 | [1] 0.038 | nilotinib -0.009 | [2] -0.098 | dasatinib -0.136 | [3] 0.042 | [4] -0.032 | [5] 0.006 | tipifarnib 0.018 | mubritinib 0.002 | [6] -0.051 | [7] -0.033 | [8] -0.114 | [9] -0.088 | entinostat 0.027 | vorinostat 0.069 | citarinostat 0.098 | silmitasertib 0.056 | [10] -0.064 | [11] -0.023

LEMD3 (UniProt Q9Y2U8)
inactive: bafetinib -0.171 | [1] -0.114 | nilotinib -0.127 | [2] -0.026 | dasatinib -0.106 | [3] 0.037 | [4] 0.163 | [5] 0.049 | tipifarnib -0.008 | mubritinib 0.001 | [6] -0.206 | [7] -0.029 | [8] -0.142 | [9] -0.116 | entinostat -0.017 | vorinostat 0.035 | citarinostat 0.053 | silmitasertib -0.068 | [10] -0.077 | [11] 0.057

MAPK14 isoform 2 (UniProt Q16539)
Sequence of UniProt Q16539 (Q16539 whole entry, looked up): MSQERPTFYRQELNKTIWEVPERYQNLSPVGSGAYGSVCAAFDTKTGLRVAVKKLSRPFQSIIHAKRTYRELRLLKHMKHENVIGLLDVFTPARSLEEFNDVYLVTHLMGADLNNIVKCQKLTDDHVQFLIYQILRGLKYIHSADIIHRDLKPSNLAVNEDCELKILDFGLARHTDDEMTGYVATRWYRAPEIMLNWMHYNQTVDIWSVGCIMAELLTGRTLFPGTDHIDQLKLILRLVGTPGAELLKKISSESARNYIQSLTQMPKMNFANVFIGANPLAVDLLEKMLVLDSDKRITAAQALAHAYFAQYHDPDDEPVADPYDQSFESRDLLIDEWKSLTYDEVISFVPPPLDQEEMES
inactive: [1] -0.038 | [2] 0.176 | [3] 0.037 | [4] -0.071 | [5] -0.02 | tipifarnib -0.049 | mubritinib 0 | [6] -0.052 | [7] 0.028 | [8] -0.192 | [9] -0.168 | entinostat 0.016 | vorinostat -0.055 | citarinostat 0.085 | silmitasertib 0.477 | [10] -0.004 | [11] 0.024
active: bafetinib 1.73 | nilotinib 1.67 | dasatinib 1.37

MARCKS (UniProt P29966)
inactive: bafetinib -0.102 | [1] -0.133 | nilotinib 0.053 | [2] -0.003 | dasatinib 0.022 | [3] -0.007 | [4] 0.033 | [5] 0.034 | tipifarnib -0.002 | mubritinib -0.017 | [6] -0.018 | [7] 0.108 | [8] 0.038 | [9] 0.07 | entinostat -0.074 | vorinostat -0.159 | citarinostat 0.062 | silmitasertib -0.021 | [10] 0.031 | [11] -0.08

MAGEA9 (UniProt P43362)
Sequence of UniProt P43362 (P43362 whole entry, looked up): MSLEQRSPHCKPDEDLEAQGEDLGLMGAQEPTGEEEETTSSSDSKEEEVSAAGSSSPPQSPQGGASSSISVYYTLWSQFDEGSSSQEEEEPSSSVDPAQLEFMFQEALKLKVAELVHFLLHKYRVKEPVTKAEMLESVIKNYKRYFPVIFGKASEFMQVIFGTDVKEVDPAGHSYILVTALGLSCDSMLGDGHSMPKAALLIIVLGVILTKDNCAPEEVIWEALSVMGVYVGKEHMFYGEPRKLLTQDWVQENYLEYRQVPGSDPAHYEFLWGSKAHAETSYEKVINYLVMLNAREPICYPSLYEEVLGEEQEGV
inactive: bafetinib 0.03 | [1] -0.02 | nilotinib 0.021 | [2] -0.006 | dasatinib 0.074 | [3] -0.034 | [4] 0.065 | [5] -0.024 | tipifarnib -0.008 | mubritinib -0.048 | [6] -0.017 | [7] -0.027 | [8] -0.243 | [9] 0.033 | entinostat 0 | vorinostat 0.132 | citarinostat 0.013 | silmitasertib 0.052 | [10] -0.079 | [11] -0.106

LRPPRC (UniProt P42704)
inactive: bafetinib -0.053 | [1] 0.117 | nilotinib -0.14 | [2] -0.721 | dasatinib -0.732 | [3] 0.016 | [4] 0.236 | [5] 0.24 | tipifarnib -0.656 | mubritinib -0.161 | [6] -0.249 | [7] -0.291 | [8] -0.676 | [9] -0.272 | entinostat 0.479 | vorinostat 0.289 | citarinostat 0.203 | silmitasertib 0.033 | [10] -0.383 | [11] -0.128

LTV1 (UniProt Q96GA3)
Sequence of UniProt Q96GA3 (Q96GA3 whole entry, looked up): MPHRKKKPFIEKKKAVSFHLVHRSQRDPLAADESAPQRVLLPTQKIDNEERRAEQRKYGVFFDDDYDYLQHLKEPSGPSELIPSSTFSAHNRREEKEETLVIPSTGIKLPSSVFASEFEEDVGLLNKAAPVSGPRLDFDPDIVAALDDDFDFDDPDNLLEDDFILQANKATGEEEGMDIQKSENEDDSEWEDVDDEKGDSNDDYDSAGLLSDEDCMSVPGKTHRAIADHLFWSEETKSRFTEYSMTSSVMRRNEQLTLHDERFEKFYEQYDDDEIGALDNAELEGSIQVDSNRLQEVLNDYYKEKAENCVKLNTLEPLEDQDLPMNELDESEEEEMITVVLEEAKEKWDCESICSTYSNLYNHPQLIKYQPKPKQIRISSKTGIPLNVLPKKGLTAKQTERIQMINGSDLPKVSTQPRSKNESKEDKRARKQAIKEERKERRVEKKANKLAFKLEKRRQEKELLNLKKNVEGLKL
inactive: bafetinib 0.137 | [1] -0.039 | nilotinib -0.047 | [2] 0.137 | dasatinib 0.025 | [3] 0.009 | [4] -0.112 | [5] -0.09 | tipifarnib 0.064 | mubritinib 0.042 | [6] 0.006 | [7] 0.008 | [8] 0.003 | [9] 0.041 | entinostat 0.034 | vorinostat -0.005 | citarinostat -0.038 | silmitasertib 0.147 | [10] 0.132 | [11] -0.16

KHDC4 (UniProt Q7Z7F0)
inactive: bafetinib -0.051 | [1] 0.057 | nilotinib 0.063 | [2] -0.054 | dasatinib -0.009 | [3] -0.053 | [4] -0.006 | [5] -0.053 | tipifarnib -0.133 | mubritinib 0.004 | [6] -0.017 | [7] -0.003 | [8] -0.078 | [9] -0.034 | entinostat 0.009 | vorinostat 0.028 | citarinostat 0.08 | silmitasertib 0.01 | [10] -0.155 | [11] -0.052

KEAP1 (UniProt Q14145)
inactive: bafetinib -0.057 | [1] 0.032 | nilotinib -0.108 | [2] -0.108 | dasatinib -0.027 | [3] 0.021 | [4] -0.085 | [5] -0.07 | tipifarnib -0.047 | mubritinib 0.037 | [6] 0.007 | [7] -0.027 | [8] -0.076 | [9] -0.034 | entinostat 0.051 | vorinostat 0.156 | citarinostat -0.005 | silmitasertib 0.122 | [10] 0.143 | [11] -0.055

LARP7 isoform 3 (UniProt Q4G0J3)
Sequence of UniProt Q4G0J3 (Q4G0J3 whole entry, looked up): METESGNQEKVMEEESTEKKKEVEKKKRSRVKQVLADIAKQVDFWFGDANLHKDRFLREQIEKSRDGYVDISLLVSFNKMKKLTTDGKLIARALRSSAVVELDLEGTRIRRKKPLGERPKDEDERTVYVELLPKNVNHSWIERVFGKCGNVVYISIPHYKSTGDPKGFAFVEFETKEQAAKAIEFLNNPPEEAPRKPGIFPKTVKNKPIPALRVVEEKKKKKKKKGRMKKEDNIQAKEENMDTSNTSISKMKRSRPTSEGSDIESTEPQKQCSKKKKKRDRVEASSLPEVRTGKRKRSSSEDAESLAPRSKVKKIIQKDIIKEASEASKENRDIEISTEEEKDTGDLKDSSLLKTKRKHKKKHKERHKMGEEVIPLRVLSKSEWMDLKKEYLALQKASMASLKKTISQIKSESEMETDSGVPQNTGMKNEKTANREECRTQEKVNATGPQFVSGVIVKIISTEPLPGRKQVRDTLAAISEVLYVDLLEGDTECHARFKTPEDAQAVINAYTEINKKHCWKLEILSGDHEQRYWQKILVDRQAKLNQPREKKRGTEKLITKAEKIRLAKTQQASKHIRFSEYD
inactive: bafetinib -0.045 | [1] 0.041 | nilotinib 0.01 | dasatinib -0.063 | [3] -0.249 | [4] 0.021 | [5] 0.029 | tipifarnib 0.021 | mubritinib -0.05 | [6] -0.011 | [7] -0.116 | [8] -0.129 | [9] -0.019 | entinostat -0.007 | vorinostat 0.082 | citarinostat 0.043 | silmitasertib 0.03 | [10] -0.034 | [11] -0.065
active: [2] -0.298

MDC1 (UniProt Q14676)
Sequence of UniProt Q14676 (Q14676 whole entry, looked up): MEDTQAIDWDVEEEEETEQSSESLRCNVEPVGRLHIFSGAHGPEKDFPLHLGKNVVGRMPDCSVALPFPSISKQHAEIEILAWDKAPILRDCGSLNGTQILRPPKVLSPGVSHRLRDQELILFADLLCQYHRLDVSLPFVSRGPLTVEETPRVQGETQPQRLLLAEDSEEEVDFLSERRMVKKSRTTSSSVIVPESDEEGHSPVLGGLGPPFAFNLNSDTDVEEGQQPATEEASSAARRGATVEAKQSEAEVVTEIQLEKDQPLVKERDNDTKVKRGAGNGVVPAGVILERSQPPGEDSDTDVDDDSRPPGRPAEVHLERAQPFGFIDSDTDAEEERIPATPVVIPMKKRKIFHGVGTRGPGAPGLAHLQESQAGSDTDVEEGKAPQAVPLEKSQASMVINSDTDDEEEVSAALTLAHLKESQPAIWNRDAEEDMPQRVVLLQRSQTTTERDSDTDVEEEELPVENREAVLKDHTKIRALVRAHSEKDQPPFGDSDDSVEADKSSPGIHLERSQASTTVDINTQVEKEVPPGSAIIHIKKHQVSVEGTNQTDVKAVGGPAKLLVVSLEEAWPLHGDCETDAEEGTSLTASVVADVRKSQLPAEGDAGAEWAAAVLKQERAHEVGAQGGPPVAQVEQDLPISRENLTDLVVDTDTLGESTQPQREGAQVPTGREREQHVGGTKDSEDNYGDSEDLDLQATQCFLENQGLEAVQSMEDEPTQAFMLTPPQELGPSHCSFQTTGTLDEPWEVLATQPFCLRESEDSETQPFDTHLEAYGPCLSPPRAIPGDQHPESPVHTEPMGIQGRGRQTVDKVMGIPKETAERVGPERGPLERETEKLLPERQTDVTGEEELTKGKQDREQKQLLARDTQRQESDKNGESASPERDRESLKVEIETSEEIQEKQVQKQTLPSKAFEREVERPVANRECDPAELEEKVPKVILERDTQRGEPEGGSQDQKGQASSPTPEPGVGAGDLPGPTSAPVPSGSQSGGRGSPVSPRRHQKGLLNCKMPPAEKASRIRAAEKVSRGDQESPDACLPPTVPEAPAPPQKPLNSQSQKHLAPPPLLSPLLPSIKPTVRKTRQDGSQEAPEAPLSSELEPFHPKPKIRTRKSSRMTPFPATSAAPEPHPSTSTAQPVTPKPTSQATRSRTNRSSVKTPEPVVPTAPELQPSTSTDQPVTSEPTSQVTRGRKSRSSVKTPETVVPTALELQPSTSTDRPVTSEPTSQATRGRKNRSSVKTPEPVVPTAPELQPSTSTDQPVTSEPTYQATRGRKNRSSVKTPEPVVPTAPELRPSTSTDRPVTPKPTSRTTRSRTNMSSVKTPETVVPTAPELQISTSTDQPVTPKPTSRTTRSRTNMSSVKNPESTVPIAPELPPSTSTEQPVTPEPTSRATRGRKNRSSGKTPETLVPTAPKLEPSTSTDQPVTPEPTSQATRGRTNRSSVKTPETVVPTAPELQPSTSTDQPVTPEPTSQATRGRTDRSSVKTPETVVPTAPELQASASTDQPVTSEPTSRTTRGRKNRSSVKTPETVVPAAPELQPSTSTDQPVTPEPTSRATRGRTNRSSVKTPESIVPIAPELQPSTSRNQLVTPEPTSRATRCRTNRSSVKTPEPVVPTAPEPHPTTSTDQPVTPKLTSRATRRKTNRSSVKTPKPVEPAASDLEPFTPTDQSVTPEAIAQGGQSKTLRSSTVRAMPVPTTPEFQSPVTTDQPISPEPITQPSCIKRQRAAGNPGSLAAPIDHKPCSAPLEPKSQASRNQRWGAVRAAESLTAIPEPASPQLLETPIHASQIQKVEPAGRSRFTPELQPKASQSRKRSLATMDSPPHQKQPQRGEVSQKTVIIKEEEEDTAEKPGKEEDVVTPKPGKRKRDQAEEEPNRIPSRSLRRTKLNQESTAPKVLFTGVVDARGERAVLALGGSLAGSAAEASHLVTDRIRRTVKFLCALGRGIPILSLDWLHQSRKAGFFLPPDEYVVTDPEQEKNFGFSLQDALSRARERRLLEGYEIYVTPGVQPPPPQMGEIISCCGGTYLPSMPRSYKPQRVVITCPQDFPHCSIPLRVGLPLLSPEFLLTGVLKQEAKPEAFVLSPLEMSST
inactive: bafetinib -0.1 | [1] -0.269 | nilotinib 0.037 | [2] 0.02 | dasatinib 0.398 | [3] -0.191 | [4] -0.031 | [5] -0.043 | tipifarnib 0.058 | mubritinib -0.038 | [6] 0.115 | [7] -0.075 | [8] -0.054 | [9] 0.153 | entinostat 0.001 | vorinostat -0.164 | citarinostat 0.062 | silmitasertib -0.116 | [10] -0.026 | [11] -0.086

KDELR2 (UniProt P33947)
Sequence of UniProt P33947 (P33947 whole entry, looked up): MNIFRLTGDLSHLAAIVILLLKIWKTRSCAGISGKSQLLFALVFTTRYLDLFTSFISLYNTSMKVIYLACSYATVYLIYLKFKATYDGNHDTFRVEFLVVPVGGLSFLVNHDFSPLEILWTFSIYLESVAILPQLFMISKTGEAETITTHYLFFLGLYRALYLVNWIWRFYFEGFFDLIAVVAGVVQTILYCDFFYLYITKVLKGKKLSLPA
inactive: bafetinib -0.088 | [1] 0.072 | nilotinib -0.069 | [2] 0.035 | dasatinib 0.097 | [3] -0.082 | [4] 0.194 | [5] 0.264 | tipifarnib 0.125 | mubritinib -0.049 | [6] -0.071 | [7] 0.063 | [8] -0.073 | [9] -0.133 | entinostat -0.02 | vorinostat -0.238 | citarinostat -0.026 | silmitasertib -0.018 | [10] -0.031 | [11] -0.097

KIF3A (UniProt Q9Y496)
inactive: bafetinib 0.022 | [1] -0.047 | nilotinib -0.128 | [2] 0.054 | dasatinib -0.068 | [3] 0.093 | [4] 0.025 | [5] -0.043 | tipifarnib -0.031 | mubritinib 0.018 | [6] 0.075 | [7] 0.078 | [8] -0.011 | [9] -0.014 | entinostat -0.011 | vorinostat -0.137 | citarinostat -0.076 | silmitasertib -0.068 | [10] -0.048 | [11] -0.051

MARCKSL1 (UniProt P49006)
Sequence of UniProt P49006 (P49006 whole entry, looked up): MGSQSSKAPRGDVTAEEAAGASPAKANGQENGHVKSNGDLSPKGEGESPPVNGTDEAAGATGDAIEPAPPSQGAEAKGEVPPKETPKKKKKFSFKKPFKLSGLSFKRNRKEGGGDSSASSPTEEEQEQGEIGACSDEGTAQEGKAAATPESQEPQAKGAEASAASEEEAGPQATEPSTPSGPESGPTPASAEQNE
inactive: bafetinib 0.04 | [1] -0.087 | nilotinib 0.003 | [2] 0.014 | dasatinib 0.062 | [3] 0.009 | [4] -0.008 | [5] -0.004 | tipifarnib 0.034 | mubritinib 0.005 | [6] -0.02 | [7] 0.028 | [8] -0.01 | [9] 0.002 | entinostat 0.075 | vorinostat -0.062 | citarinostat 0.162 | silmitasertib -0.115 | [10] -0.035 | [11] 0.089

KLC2 (UniProt Q9H0B6)
Sequence of UniProt Q9H0B6 (Q9H0B6 whole entry, looked up): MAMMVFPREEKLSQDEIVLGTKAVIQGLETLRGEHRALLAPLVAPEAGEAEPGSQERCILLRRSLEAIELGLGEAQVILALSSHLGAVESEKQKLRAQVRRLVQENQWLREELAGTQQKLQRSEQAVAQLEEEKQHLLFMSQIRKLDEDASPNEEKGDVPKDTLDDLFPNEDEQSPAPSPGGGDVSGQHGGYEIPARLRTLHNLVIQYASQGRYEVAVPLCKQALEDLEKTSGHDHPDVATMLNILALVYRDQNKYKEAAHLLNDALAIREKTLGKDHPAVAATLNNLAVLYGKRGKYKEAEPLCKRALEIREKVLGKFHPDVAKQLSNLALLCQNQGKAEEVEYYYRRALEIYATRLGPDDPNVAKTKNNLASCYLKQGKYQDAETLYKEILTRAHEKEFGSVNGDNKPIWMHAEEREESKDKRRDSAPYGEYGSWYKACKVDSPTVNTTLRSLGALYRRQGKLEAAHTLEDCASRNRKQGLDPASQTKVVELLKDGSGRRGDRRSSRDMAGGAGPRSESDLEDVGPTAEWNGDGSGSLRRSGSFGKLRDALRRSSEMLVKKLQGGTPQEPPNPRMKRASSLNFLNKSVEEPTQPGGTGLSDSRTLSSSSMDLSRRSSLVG
inactive: bafetinib 0.013 | [1] 0.018 | nilotinib -0.049 | dasatinib -0.07 | [3] 0.025 | [4] 0.05 | [5] 0.046 | tipifarnib 0.031 | mubritinib 0.009 | [6] -0.149 | [7] -0.084 | [8] -0.134 | [9] -0.044 | entinostat 0.031 | vorinostat 0.044 | citarinostat 0.061 | silmitasertib 0.063 | [10] 0.007 | [11] -0.082
active: [2] -0.388
